Source: PubChem BioAssay

Assay: Pseudomonas biofilm growth suppression – PAO1 strain, BacTiter-Glo luminescence, LB-PBS, primary screen (AID 1144)
Settings: P. aeruginosa PAO1 biofilm, 12 h, higher = more signal; call rule not given here

z-score, inactive:
CCOC(=O)CCN1C(=O)[C@H]2[C@H]3[C@H](O)[C@H](O)CC(=NOCC=C(C)CCC=C(C)C)[C@H]3CC[C@H]2C1=O 1.18, CCOC(=O)[C@H](Cc1ccccc1)NC(=O)CCC1CC(OC(=O)NCc2cccc3ccccc23)CC2(CCCC(COC(=O)NCCOc3ccccc3)O2)O1 (some centres undefined) -1.35, CCOC(=O)[C@H](CC(C)C)NC(=O)CCC1CC(OC(=O)NCCc2ccc(F)cc2)CC2(CCCC(COC(=O)NCCCN3CCCC3=O)O2)O1 (some centres undefined) -0.31, CC(=O)OC[C@H]1O[C@H](CC=NOC(C)CN2CCCCc3nc(C)c(C)cc32)C=C[C@@H]1OC(C)=O (some centres undefined) 0.725, C#CCCCON=C1[C@H]2CCn3c(=O)n([C@@H](CC)c4ccccc4)c(=O)n3[C@H]2[C@H](O)[C@@H]2O[C@H]12 0.453, CO[C@H]1C[C@@H]2C[C@H](O)CC(CC(=O)O[C@@H](C=CCC(C)C)C[C@@H]3CC[C@H](C)[C@@H](C1)O3)O2 0.883, C=CC[C@@H]1C=C[C@H](ON=C[C@@H](NS(=O)(=O)c2ccc(C)cc2)[C@H](C)C=CCC(=O)OC)[C@@H](CO)O1 1.33, CO[C@H]1COC(=O)CCC[C@H](C)[C@@H](OC)COC(=O)CC=C[C@@H]1C 0.132, O=C(NN=C1C[C@@H](O)[C@@H](O)[C@@H]2[C@@H]3C(=O)N(Cc4ccccc4)C(=O)[C@@H]3CC[C@H]12)OCc1ccccc1 -0.281, CCOC(=O)[C@H](CC(C)C)NC(=O)CCC1CC(OC(=O)NCCc2ccc(F)cc2)CC2(CCCC(COC(=O)NCc3cccc4ccccc34)O2)O1 (some centres undefined) -0.596, CCN1C(=O)[C@H]2[C@H]3[C@H](O)[C@H](O)CC(=NOCC(C)C)[C@H]3CC[C@H]2C1=O 0.138, COC(OC)[C@@H](C)[C@H](OC)[C@@H](C)[C@H](OC)c1ccccc1 -1.32, COC(=O)[C@H](C)NC(=O)CCC1CC(OC(=O)NCc2ccc3c(c2)OCO3)CC2(CCCC(COC(=O)NCc3ccccc3)O2)O1 (some centres undefined) -0.801, CO[C@@H](C1CCCCC1)[C@@H](C)[C@H](OCc1cccc(Br)c1)[C@@H](C)CO 0.115, CC(C)CON=C1[C@H]2CCn3c(=O)n(C)c(=O)n3[C@H]2[C@H](O)[C@@H]2O[C@H]12 -0.279, C[C@]12CCC3c4ccc(OCC5CO5)cc4CCC3C1CC[C@@H]2O (some centres undefined) -0.168, CO[C@@H]1C=CCC(=O)N[C@@H](C)C(=O)OC[C@@H](OC)[C@H](C)C=CCC(=O)OC[C@H]1C 0.457, OC[C@H]1O[C@H](C#Cc2ccccc2)C=C[C@@H]1O -0.385, CC(C)[C@@H](OCc1ccccc1)[C@H](C)C=NO[C@H](C)c1cn([C@@H]2COC[C@H]2O)nn1 1.28, CN1CCc2nc(-c3ccccc3)c(-c3ccccc3)cc2C1 0.99, O=C1[C@H]2[C@H]3[C@H](O)[C@H](O)CC(=NOC[C@@H](O)COCc4ccco4)[C@@H]3CC[C@H]2C(=O)N1Cc1ccc2c(c1)OCO2 0.878, CCOC(=O)[C@H](CC(C)C)NC(=O)CCC1CC(OC(=O)NCc2ccc3c(c2)OCO3)CC2(CCCC(COC(=O)NCCc3ccccc3OC)O2)O1 (some centres undefined) 0.162, C[C@@H]1CC[C@H]2C(=O)OC(CN3C(=O)c4ccccc4C3=O)CN2[C@H]1c1ccc(Br)cc1 (some centres undefined) 0.447, O=C1C=C[C@@H](O)[C@@H]2[C@@H]3C(=O)N(Cc4ccc5c(c4)OCO5)C(=O)[C@@H]3CC[C@@H]12 0.917, COC(=O)[C@H](C)NC(=O)CCC1CC(OC(=O)NCc2cccc3ccccc23)CC2(CCCC(COC(=O)NCCCN3CCCC3=O)O2)O1 (some centres undefined) -1.07, CO[C@@H]1COC(=O)[C@H](COCc2ccccc2)NC(=O)CC=C[C@@H](C)[C@H](OC)COC(=O)[C@@H](C)NC(=O)CC=C[C@H]1C 0.104, CON=C(C)CCN1CCCCc2nc(C)c(C)cc21 -0.0896, C#CCCCON=C1[C@H]2CCn3c(=O)n(Cc4cc5c(cc4Cl)OCO5)c(=O)n3[C@H]2[C@H](O)[C@@H]2O[C@H]12 -0.55, C[C@H]1CC[C@H]2C(=O)N[C@H](Cc3ccccc3)C(=O)N2[C@@H]1c1ccccc1 0.108
